This is a sample that favours compounds with a hit; in the whole collection about 6.6% have one here.
HepG2 viability – HepG2 cytotoxicity, counter-screen for TGF-b inhibitors | Potency, µM (series often up to 46.1 µM), actives largely listed as cytotoxic | hit rate 0.76% among 410,000 | HepG2 CAGA-GFP viability, ATP luminescence, 18 h
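HepG2 CAGA-GFP cells (1000/well, DMEM with 1% FBS) received compound, then TGF-beta at 500 pg/mL final, and were incubated 18 hours at 37 degrees C. Viability was read by CellTiter-Glo luminescence. Media-only wells were set as complete cell-killing and DMSO as no toxicity.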
HT1080-NT tox – kills 2HG-producing HT-1080-NT fibrosarcoma cells; AID 686970; HT-1080-NT fibrosarcoma viability, CellTiter-Glo ATP luminescence, 48 h; hit rate 1.6% among 360,000; Potency, µM (top dose mostly 46.1 µM), hits mostly cytotoxic;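 further: NT is the 2HG producing partner of a matched IDH1 knockdown line; nearly all actives have a fitted effect of over 55% in size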
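HT-1080-NT fibrosarcoma cells (2HG-overproducing), 750 cells/well in RPMI with 5% FBS, dosed after 2 h and incubated 48 h at 37C. CellTiter-Glo luminescence normalized to DMSO and no-cell wells; concentration-response curves fitted and classed.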
TGFb SMAD3 inh – inhibitors of TGF-b signaling; hit rate 1.2% among 410,000; HepG2 CAGA-GFP TGF-b/SMAD3 reporter, GFP fluorescence, 18 h; TGF-beta stimulated, 500 pg/mL final; Potency, µM (highest dose often 46.1 µM), hits mostly inhibitors; further: nearly all actives have a fitted effect of over 65% in size
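GFP signal (ex488/em500-530) from TGF-beta-stimulated HEPG2 CAGA-GFP cells, 500 pg/mL final, 18 h at 37 degrees C in DMEM plus 1% FBS, normalized to unstimulated and DMSO-stimulated controls.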
KB-3-1 tox – KB-3-1 parental cell cytotoxicity; KB-3-1 viability, CellTiter-Glo ATP luminescence, 72 h; hit rate 1.4% among 400,000; Potency, µM (highest dose often 46.1 µM), most hits filed as cytotoxic; further: nearly all actives have a fitted effect of over 60% in size
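Luminescent ATP read-out (CellTiter-Glo) measures survival of drug-naive KB-3-1 cells after 72 h compound exposure at 37 °C. Titration series was screened from lowest to highest concentration, with DMSO vehicle plates as background controls.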
KB-V1 MDR tox – kills drug-selected multidrug resistant KB-V1 cells; Potency, µM (titrated, usually from 46.1 µM), usual class: cytotoxic; KB-V1 MDR cells viability, CellTiter-Glo, 72 h; hit rate 3.4% among 400,000; further: nearly all actives have a fitted effect of over 60% in size
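Compound-treated KB-V1 multidrug-resistant cells, 72 h, 37 degrees C; viability by CellTiter-Glo. Fitted qHTS curves give the values.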
HT1080 IDH1KD tx – toxicity to HT-1080 IDH1 knockdown cells (counter line); Potency, µM (titrated, usually from 46.1 µM), usual class: cytotoxic; hit rate 2% among 360,000; AID 686971; HT-1080 IDH1 knockdown viability, ATP luminescence, 48 h
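In this qHTS, HT-1080 cells depleted of IDH1 are exposed for 48 h at 37 °C to compound titrations. Toxicity is scored from CellTiter-Glo luminescence, with DMSO as full viability and medium alone as none.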
Hits are given with their value; – = inactive; ? = inconclusive; · = not tested or not shown. The call rests on the fitted dose curve; in most records, active means well fitted curve in the direction sought with a large enough effect; inconclusive means small, poorly fitted or top-dose-only effect, or another doubt; inactive means no such curve, though single readings can be large; an effect the other way counts as inactive or inconclusive.

SMILES	HepG2 viability	HT1080-NT tox	TGFb SMAD3 inh	KB-3-1 tox	KB-V1 MDR tox	HT1080 IDH1KD tx
O=[N+]([O-])C(/C=C(\Cl)[N+](=O)[O-])=C1N(Cc2ccc(Cl)nc2)CCN1Cc1ccc(Cl)nc1	20µM	?	?	–	–	?
Cn1c(=O)n(C)c2cc([N+](=O)[O-])c(N3CCN(C(=O)c4ccccc4Br)CC3)cc21	–	?	–	–	–	–
Cc1cc(C)cc(-n2cnc3cc(C(=O)NC4CCCCCC4)ccc32)c1	–	·	?	·	·	·
CC(=O)c1ccc(NC(=O)c2nn(C)c3c2COc2ccccc2-3)cc1	–	·	–	·	·	·
Cc1ccc(S(=O)(=O)NCC(=O)N(CC(=O)NCc2ccco2)Cc2ccccc2)cc1	15.8µM	–	–	–	–	–
CCOc1ccc(-n2c(-c3ccc(Cl)cc3)c[n+]3c2SCC3)cc1	–	–	–	16.4µM	–	23.1µM
CC(C)CCn1c(=O)c2cccnc2n(CC(=O)Nc2ccc(F)cc2)c1=O	–	·	–	–	–	·
Cc1cc(Nc2cccc(C(F)(F)F)c2)nc2ccc(NC(=O)c3cccnc3)cc12	–	·	?	?	?	·
NS(=O)(=O)Nc1c(Br)cc(Br)c2cccnc12	–	·	–	·	·	·
Nc1c(C(=O)N/N=C/c2ccc(F)cc2)oc2nc(-c3ccccc3)cc(-c3ccco3)c12	–	?	–	–	–	21µM
CC(Sc1nc2ccccc2c(=O)n1C)C(=O)N(C)C1CCCCC1 (centres undefined)	–	–	–	?	5.8µM	?
COc1ccc(CCNC(=O)CCc2c(C)nc3c(c(C)nn3-c3ccc(C)c(C)c3)c2C)cc1OC	–	·	–	–	–	·
COc1ccccc1Cn1cnc2cccnc21	–	–	–	–	–	–
CC(C)c1ccc(NC(=S)N(C)CCc2ccccn2)cc1	–	–	–	–	23µM	–
Cc1cccc(C)c1N=Nc1c(C)cc(O)cc1C	–	?	?	?	?	21µM
CC1CCC/C=C/C(=O)c2c(O)cc(O)cc2CC(=O)O1 (centres undefined)	–	18µM	7.1µM	10µM	?	21µM
CCN(CC)S(=O)(=O)c1ccc(NC(=O)Nc2cccc(C(F)(F)F)c2)cc1	11µM	?	?	9.2µM	13µM	?
COc1ccc(NS(=O)(=O)c2ccc(N3CCOCC3)c(NC(=O)c3ccc(OC)cc3)c2)cc1	–	–	?	–	18µM	–
CCOc1ccc(NC(=O)CSc2ccc(-c3ccccn3)nn2)cc1	–	–	–	–	2.9µM	–
O=c1cc(-c2ccccc2)oc2ccc(Cl)cc12	–	–	–	–	21µM	?
COc1ccc2nc(Nc3nc(CSc4ccc(C)cc4)cc(=O)[nH]3)nc(C)c2c1	–	–	–	?	–	–
CC1=C(C(=O)N(C(C)C)C(C)C)CC(CC(=O)NCCc2ccccn2)C(=O)N1CCC1=CCCCC1 (centres undefined)	–	–	–	20.6µM	–	–
Cc1cc(NC(=O)c2cccn2-c2nnc(N3CCCCC3)s2)ccc1Br	–	·	8.9µM	–	–	·
CSc1ncc(Cl)c(C(=O)N(Cc2ccccc2Cl)C2CCS(=O)(=O)C2)n1 (centres undefined)	–	·	–	–	–	·
COc1ccc(C(CC(=O)Nc2cccc(C)c2C)N2Cc3ccccc3C2=O)cc1 (centres undefined)	–	·	–	·	·	·
SMILES	HepG2 viability	HT1080-NT tox	TGFb SMAD3 inh	KB-3-1 tox	KB-V1 MDR tox	HT1080 IDH1KD tx
Cc1ccc(NC(=O)CN(C)S(=O)(=O)c2cccs2)cc1C	–	–	–	?	?	–
Cc1cccc(-n2c(O)c(/C=N/NC(=O)c3ccccc3Cl)c3ccccc3c2=O)n1	–	–	–	?	–	?
Brc1ccc(Nc2c3c(nc4nncn24)CCC3)cc1	–	·	·	·	·	·
O=C(Cn1sc2ccccc2c1=O)Nc1ccccc1	–	?	18µM	?	–	?
C(=C\c1ccccc1)/CN1CCN(C(c2ccccc2)c2nnnn2C2CCCCC2)CC1 (centres undefined)	–	–	–	–	?	–
Cn1nc(-c2ccccc2F)c2cc(C(=O)N3CCN(c4ccccc4F)CC3)sc21	–	·	?	?	5.17µM	·
Cc1nc(-c2ccc(S(=O)(=O)Nc3cc(Cl)ccc3C)cc2)co1	–	·	–	–	?	·
CCC(=O)NNc1ccc(Br)cc1	–	3.66µM	–	–	–	4.11µM
COc1ccc(S(=O)(=O)NCc2ccccn2)cc1Br	–	–	–	–	–	–
CCOC(=O)c1sc(NC(=O)c2cc(-c3ccc(F)cc3)on2)c(C(=O)OCC)c1C	–	·	–	–	–	·
COc1ccc(NC(=O)CCc2nnc3n(Cc4ccccc4Cl)c(=O)c4ccccc4n23)cc1	–	·	–	·	·	·
CCCCSC(=S)NC1CCS(=O)(=O)C1 (centres undefined)	–	–	–	–	–	?
CC(=O)N1CCN(c2ccc(NC(=O)c3ccc(C)cc3)cc2)CC1	–	–	–	–	18µM	–
O=[N+]([O-])c1ccc(CN2CCCCCC2)cc1	–	–	–	–	–	–
CCOc1ccccc1CNC(=O)c1oc2c(c1C)-c1[nH]ncc1CC2	–	·	–	·	·	·
COc1cc(NC(=O)c2cc(-c3cccc(Cl)c3)on2)c(OC)cc1Cl	–	·	–	–	–	·
Cc1cc(-c2ccc(C)c(S(=O)(=O)N3CCC(C)CC3)c2)on1	–	·	?	–	?	·
CCC(CC)c1nnc(NC(=O)c2cccc(S(=O)(=O)N3CCc4ccccc43)c2)s1	–	–	?	–	15µM	–
CN(CC#CC1(O)c2ccccc2-c2ccccc21)Cc1ccccc1	–	–	–	–	8.2µM	–
COc1ccc(Cn2c(O)c(/C=N/NC(=O)c3cccnc3)c3ccccc3c2=O)cc1	–	?	?	–	–	21µM
O=[N+]([O-])c1ccc(CN2CCCCCC2)s1	–	–	–	23µM	?	–
Cc1ccc(OCCCCn2ccnc2)c(Cl)c1	–	–	–	–	21µM	–
O=C(NCc1ccccc1)Nc1cccn(Cc2ccccc2)c1=O	–	–	?	–	?	–
COCc1cc(=O)[nH]c(Nc2nc3ccccc3o2)n1	–	–	?	7.08µM	–	?
Cc1cc(C)n(-c2nc(N(c3ccccc3)c3ccccc3)nc(-n3nc(C)cc3C)n2)n1	–	–	?	18µM	2.6µM	–
Cc1ccc(CN2CCC(CNC(=O)Nc3c(C)cccc3C)C2)cc1 (centres undefined)	–	·	–	–	–	·
Cc1cn(C(=O)c2ccccc2)c(=S)n1-c1ccc(Br)cc1	–	–	–	–	14.6µM	–
